Pf growth 96h: Primary qHTS for delayed death inhibitors of the malarial parasite plastid, 96 hour incubation. P. falciparum luciferase reporter growth, 96 h. Potency, µM (highest dose often 28.7 µM), actives largely listed as inhibitors. 320,000 compounds, 6.9% hits. AID 504834, 2011
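Infected RBCs, 2% Hct / 0.05% parasitemia final; luciferase-reporter P. falciparum; cpd 96 h, 37 C, 5% CO2; luciferase detection reagent; luminescence.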
Sm TGR block: qHTS Assay for the Inhibitors of Schistosoma Mansoni Peroxiredoxins | purified TGR, DTNB reduction, TNB absorbance 405 nm | 360,000 compounds, 3% hits | Potency, µM (titrated, usually from 114 µM), usual class: inhibitors | Schistosoma mansoni thioredoxin glutathione reductase (TGR), Q962Y6; note: nearly all actives have a fitted effect of over 60% in size
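TGR 20 nM + NADPH 100 uM (dispensed conc.), cpd preinc 15 min RT; start with NADPH (500 uM addition) then DTNB (15 mM addition). Kinetic TNB absorbance, 405 nm filter. Four-parameter Hill fit across titration.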
Pf growth 48h: Primary qHTS for delayed death inhibitors of the malarial parasite plastid, 48 hour incubation; P. falciparum luciferase growth in erythrocytes, 48 h; Potency, µM (highest dose often 28.7 µM), usual class: inhibitors; 310,000 compounds, 5.9% hits
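Firefly luciferase activity from engineered P. falciparum reports growth; inhibitors lower the luminescent signal. Cultures contained 2% hematocrit erythrocytes at 0.1% final parasitemia.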
SARS PLpro yeast: qHTS of Yeast-based Assay for SARS-CoV PLP | S. cerevisiae expressing SARS-CoV PLpro, growth rescue | Potency, µM (titrated, usually from 32.9 µM), most hits filed as activators | 330,000 compounds, 0.19% hits; calls by dose curve; note: nearly all actives have a fitted effect of over 55% in size
AmpC no deterg: qHTS Inhibitors of AmpC Beta-Lactamase (assay without detergent); Potency, µM (series often up to 57.1 µM), hits mostly inhibitors; 330,000 compounds, 0.52% hits; AmpC nitrocefin hydrolysis, absorbance 480 nm, 0.0001% Triton; note: nearly all actives have a fitted effect of over 20% in size
Target sequence (P00811 whole entry, looked up): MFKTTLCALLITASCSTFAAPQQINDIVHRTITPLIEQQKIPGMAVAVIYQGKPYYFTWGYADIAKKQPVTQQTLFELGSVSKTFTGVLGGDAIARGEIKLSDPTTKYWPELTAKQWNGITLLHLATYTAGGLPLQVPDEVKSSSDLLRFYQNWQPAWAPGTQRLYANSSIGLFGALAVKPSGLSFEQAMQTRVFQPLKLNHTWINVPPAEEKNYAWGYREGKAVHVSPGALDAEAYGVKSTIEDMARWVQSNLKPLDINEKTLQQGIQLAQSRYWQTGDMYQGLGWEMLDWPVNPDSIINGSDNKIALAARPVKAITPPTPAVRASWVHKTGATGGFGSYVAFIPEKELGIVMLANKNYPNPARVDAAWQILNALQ
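20 mM phosphate pH 7.0 + 0.01% (detergent screen) or 0.0001% Triton X-100; 5.3 nM AmpC reagent; cpd preinc 15 min RT; nitrocefin (800 uM stock) to start; A480 q20 s × 4 min; Activity was normalised to no-enzyme and no-compound control wells.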
AmpC inh detg: qHTS Inhibitors of AmpC Beta-Lactamase (assay with detergent); P00811; AmpC hydrolysis of nitrocefin, absorbance 480 nm, 0.01% Triton; Potency, µM (series often up to 114 µM), most hits filed as inhibitors; 370,000 compounds, 0.041% hits; note: nearly all actives have a fitted effect of over 25% in size
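AmpC (5.3 nM in the dispensed reagent) in 20 mM phosphate pH 7.0 with 0.01% (detergent screen) or 0.0001% Triton X-100 was preincubated with compounds for 15 min at room temperature. Nitrocefin was then added from an 800 uM solution, and hydrolysis was followed at 480 nm.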
Large screens that a line does not name were inactive. Only some compounds are listed: those with a hit (about 12% of all), similar ones and a draw of the others. Unless noted, calls come from the whole dose curve; as a rule, active = well fitted curve in the direction sought with a large enough effect; inconclusive = small, poorly fitted or top-dose-only effect, or another doubt; inactive = no such curve, though single readings can be large; an effect the other way counts as inactive or inconclusive.

CCN(CC(=O)NCc1ccc(F)cc1)C(=O)/C=C/c1ccco1	Sm TGR block 20µM
O=C(Nc1ccccc1NC(=O)NC1CCCCC1)NC1CCCCC1	none (no result: Pf growth 96h)
CCn1c(C)nc2cc(C(=O)NN=Cc3ccc([N+](=O)[O-])cc3)ccc21	none (no result: Pf growth 96h, Sm TGR block, Pf growth 48h, AmpC inh detg)
O=C(CNC(=O)c1ccccc1)OCc1cccc([N+](=O)[O-])c1	none
COc1cc(/C=N/Nc2nc(Nc3ccccc3)nc(-n3nc(C)cc3C)n2)cc(OC)c1OC	Pf growth 48h 3.3µM
Cc1cc(-c2csc(N)n2)c(C)n1C	Pf growth 96h 10.4µM, Sm TGR block inconclusive (no result: Pf growth 48h)
CC[C@]12c3[nH]c4cc(-c5ccco5)ccc4c3CCN1C(=O)[C@@H](CC(=O)NCCCOC)C[C@@H]2C(=O)N1CCN(C(=O)c2ccco2)CC1	none (no result: Pf growth 96h, Sm TGR block, Pf growth 48h, AmpC inh detg)
CCOc1cc(CN2CCN(Cc3ccc(C)o3)C(CCO)C2)ccc1OC (centres undefined)	Pf growth 96h inconclusive (no result: Sm TGR block)
Cn1cc(C(=O)[C@@H]2CCc3[nH]cnc3C2)c2ccccc21	none (no result: Sm TGR block, SARS PLpro yeast, AmpC no deterg, AmpC inh detg)
O=C1CSC(=S)N1Cc1cccnc1	none
COc1ccc(C(CNC(=O)c2cccc(NC(=O)c3cccs3)c2)N2CCCC2)cc1 (centres undefined)	Pf growth 96h 5.86µM, Pf growth 48h 11.7µM
COc1ccc(C(CNC(=O)c2cccc(S(=O)(=O)Nc3ccccc3OC)c2)N2CCOCC2)cc1 (centres undefined)	Pf growth 96h inconclusive, Pf growth 48h inconclusive, AmpC inh detg inconclusive
O=C(Nc1ccc(Cl)c(S(=O)(=O)N2CCOCC2)c1)c1ccccn1	none
COc1ccccc1NC(=O)CCC(=O)OCc1cccc([N+](=O)[O-])c1	AmpC inh detg inconclusive
O=C(COC(=O)C1CC(=O)N(c2ccccc2)C1)c1ccccc1 (centres undefined)	Pf growth 96h inconclusive, AmpC no deterg 1.41µM, AmpC inh detg inconclusive
CCN1C(=O)/C(=C/c2cccs2)N(C)C1=S	Pf growth 96h 1.7µM (no result: Pf growth 48h)
COCCn1c(SCc2cccnc2)nnc1-c1ccco1	Pf growth 96h 9.3µM, Sm TGR block 28µM
Cc1ccc(CN2C(=O)C(=O)c3cc(Br)cc(C)c32)cc1	none (no result: Pf growth 96h, Pf growth 48h, SARS PLpro yeast, AmpC no deterg)
CCOC(=O)N1CCN(C(=O)c2cc3c(s2)-c2ccc(Cl)cc2S(=O)(=O)C3)CC1	none
COc1nc(N(C)C)nc(N(C#N)CCOC(C)=O)n1	none
CC(NCc1ccccc1C(F)(F)F)C(O)c1ccccc1 (centres undefined)	Pf growth 48h 8.28µM (no result: Sm TGR block)
Cc1ccc(C)c(NC(=O)c2cnc(N3CCCC3)nc2C)c1	none (no result: Pf growth 96h, Pf growth 48h, SARS PLpro yeast, AmpC no deterg)
COc1ccc(C2c3ccc(O)cc3Oc3ncn(CCN4CCOCC4)c(=N)c32)cc1 (centres undefined)	Pf growth 48h inconclusive
CCC(COC)NC(=O)CCc1nnc(Cc2c[nH]c3ccccc23)o1 (centres undefined)	Pf growth 96h 13.1µM, Sm TGR block inconclusive, AmpC inh detg inconclusive
O=C1CSC(=S)N1c1ccc(F)c(Cl)c1	Pf growth 96h 11.7µM, Pf growth 48h inconclusive
CCn1c(CNC(=O)c2cccs2)nnc1SCC(=O)Nc1ccc(Cl)cc1	Pf growth 96h 9.3µM, Pf growth 48h 10µM
COC(=O)[C@@]1(Cc2ccccc2)[C@H]2c3cc(C(=O)N4CCCC4)n(CCSCCO)c3C[C@H]2CN1C(=O)c1ccccc1	Pf growth 96h 2.33µM, Pf growth 48h 1.65µM
CCN(CC)S(=O)(=O)c1ccc(OC)c(NC(=S)Nc2cccc(C)c2C)c1	none
O=P(O)(O)C(O)(Cc1cccnc1)P(=O)(O)O	none (no result: Sm TGR block, SARS PLpro yeast, AmpC no deterg, AmpC inh detg)
O=C(Nc1cccc2ccccc12)NC1CCCCC1	Pf growth 96h 0.83µM
O=C1ON=C(c2ccccc2)/C1=C/c1ccco1	Pf growth 96h inconclusive, Sm TGR block 20µM
COc1ccccc1-c1sc2ccccc2c1-c1ccccc1OC	Pf growth 96h 2.6µM, Pf growth 48h 13µM
CCOc1ccc(-c2nc3c(c(CC)nn3-c3ccccc3)c3cc(OC)c(OC)cc23)cc1	none (no result: Pf growth 96h, Pf growth 48h, SARS PLpro yeast, AmpC no deterg)
Cc1cc(=O)[nH]c(NN)n1	Pf growth 96h 9.28µM, Pf growth 48h inconclusive
Cn1nc(C(=O)Nc2ccc(S(=O)(=O)NCc3ccco3)cc2)c2ccccc2c1=O	Pf growth 96h 12µM, Pf growth 48h inconclusive
Cc1ccc(C)c(NC(=O)C2CCN(c3nn4c(=O)cc(C)nc4s3)CC2)c1	none (no result: Pf growth 96h, Pf growth 48h, SARS PLpro yeast, AmpC no deterg)
Cc1ccc(-c2nc(CS(=O)CC(=O)NCCCc3ccccc3)c(C)o2)cc1 (centres undefined)	Pf growth 96h inconclusive, Sm TGR block 35µM
O=C(CSc1ccc(-c2ccccn2)nn1)Nc1cccc(F)c1	Pf growth 96h inconclusive
O=c1c(-c2nnc(SCc3ccc(Cl)cc3)o2)cccn1Cc1ccccc1	Pf growth 96h 13µM, Pf growth 48h inconclusive
Cc1cccc(NC(=S)N=Nc2c(O)n(C)c3ccc(S(=O)(=O)N4CCOCC4)cc23)c1	Pf growth 96h 2.3µM, Pf growth 48h 8.3µM
Cc1sc(NC(=O)/C=C/c2ccco2)c(C(=O)O)c1C	Sm TGR block 40µM, Pf growth 48h inconclusive
COc1ccccc1CCNC(=O)Cc1c(C)c2cc(Cl)c(O)cc2oc1=O	none (no result: Pf growth 96h, Pf growth 48h, SARS PLpro yeast, AmpC no deterg)
CCOc1ccccc1NC(=O)CSc1nnc(CNC(=O)COc2ccc(Cl)cc2)o1	Pf growth 96h 10µM
CC(C)(C)c1ccc(OCCNC(=O)Cc2ccc(F)cc2)cc1	Pf growth 48h inconclusive
COc1cc(/C=N/Nc2nc(Nc3ccc(C)cc3)nc(-n3nc(C)cc3C)n2)cc(OC)c1OC	Pf growth 96h 1.9µM (no result: Pf growth 48h)
COc1ccc(NS(=O)(=O)c2cccc(C(=O)NCC(c3ccco3)N3CCCCC3)c2)cc1 (centres undefined)	Pf growth 96h inconclusive, Pf growth 48h inconclusive
Cc1ccc(NC(=O)NCCCl)cc1S(=O)(=O)N1CCOCC1	none
CC(C)CN(C(=O)COC(=O)c1c(Cl)ccc(Cl)c1Cl)C1CCS(=O)(=O)C1 (centres undefined)	Pf growth 96h 12µM, Pf growth 48h inconclusive
Oc1c(Br)cc(Br)cc1CNc1cnc2ccccc2c1	Sm TGR block 13µM, Pf growth 48h inconclusive
Clc1ccc(Cn2c(/C=C/c3ccco3)nc3ccccc32)cc1	Pf growth 96h inconclusive, Sm TGR block 28µM, Pf growth 48h inconclusive, AmpC inh detg inconclusive
O=C(NCC(c1cccnc1)N1CCN(c2ccc(F)cc2)CC1)Oc1ccccc1 (centres undefined)	Pf growth 96h inconclusive, Pf growth 48h 8.28µM

Assay outcomes deposited in PubChem BioAssay by National Center for Advancing Translational Sciences (NCATS).
